Test results from PubChem BioAssay (EPA / NIEHS).
Where “and” joins values, the source holds several entries; their conditions need not be identical. Identical values can stand only once. Calls of active or inactive are those of the source. The calls were made as follows: active = hit-call score of the fitted dose curve at least 0.9, where 1 is the maximum; inactive = score below 0.9.

Experiment: ATG_BRE_CIS: Attagene CIS-FACTORIAL HepG2 Assay for human Bone Morphogenetic Protein (BMP) Response Element (BRE) (AID 2282933)
Settings: HepG2 BMP response element reporter, Attagene transcription factor profiling; actives raise or lower the signal
Description: ATG_CIS is a cell-based, multiplexed-readout assay that uses HepG2, a human liver cell line, with measurements taken at 24 hours after chemical dosing in a 24-well plate.ATG_BRE_CIS is one of 52 assay component(s) measured or calculated from the ATG_CIS assay. It is designed to make measurements of mRNA induction, a form of inducible reporter, as detected with fluorescence intensity signals by Reverse transcription polymerase chain reaction (RT-PCR) and Capillary electrophoresis technology.Data from the assay component ATG_BRE_CIS was analyzed into 1 assay endpoint. This assay endpoint, ATG_BRE_CIS, was analyzed with bidirectional fitting relative to DMSO as the negative control and baseline of activity. Using a type of inducible reporter, measures of mRNA for gain or loss-of-signal activity can be used to understand the reporter gene at the transcription factor-level as they relate to the gene SMAD1. Furthermore, this assay endpoint can be referred to as a primary readout, because this assay has produced multiple assay endpoints where this one serves a reporter gene function. To generalize the intended target to other relatable targets, this assay endpoint is annotated to the dna binding intended target family, where the subfamily is Smad protein.
Human liver HepG2 cells are transiently transfected with multiple reporter transcription units (MRTUs) in 6-well plates using FuGene 6 reagent (Roche; 3 ml FuGene/1 mg DNA). The MRTU constructs are regulated by a cis-regulating element (promoter). […] A major difference between the CIS and TRANS system is that in CIS activities of endogenous TFs are measured, whereas the TRANS assay evaluates changes in activities of exogenous, chimeric NR-Gal4 proteins. […] At the end of 24 hour incubation, total RNA was isolated using TriZol reagent (Invitrogen). The isolated RNA is then reverse-transcribed using oligo(dT) primer and Mo-MLV reverse transcriptase (Invitrogen) with DNAse I (Ambion) treatment for 30 min. The one-tenth of the produced cDNA was amplified by PCR using Taq DNA polymerase (Invitrogen) and two reporter sequence-specific primers. The PCR products were fluorescently labeled by primer extension with 6-arboxyfluorescein (6-FAM) 5'-labeled reporter sequence-specific primer (2 min at 95 C, 20 s at 68 C and 10 min at 72 C) and these products were digested with 5U of HpaI (New England Biolabs) for 2h at 37 C. The fragments were purified using Qiaquick PCR columns (Qiagen), analyzed on an ABI 3130xL genetic analyzer (Applied Biosystems) with peak positions identified by using a set of X-rhodamine (ROX)-labeled MapMarker1000 molecular weight standards (BioVentures). The raw capillary electrophoresis data was processed using Attagraph software (Attagene).

| SMILES | outcome | AC50 |
| --- | --- | --- |
| CC(C)N(Cc1ccccc1)C(=O)C(C)(C)C | inactive | – |
| CCC[CH2][Sn]([Cl])([CH2]CCC)[CH2]CCC | inactive | – |
| CCNS(=O)(=O)C(F)(F)C(F)(F)C(F)(F)C(F)(F)C(F)(F)C(F)(F)C(F)(F)C(F)(F)F | – | 33.4 µM (active) and 63.6 µM (active) and 35.3 µM (active) |
| CCN(CC)CCO | inactive | – |
| O=C(N[C@H](c1ccccc1)[C@@H]1CN2CCC1CC2)c1c(Cl)ccc(C(F)(F)F)c1Cl | inactive | – |
| Cc1ccc(N=C=O)cc1N=C=O | inactive | – |
| CC(C)(C)OOC(=O)c1ccccc1 | inactive | – |
| [As]#[In] | inactive | – |
| Cc1cccc(N)c1N | inactive | – |
| CCN(CC)N=O | inactive | – |
| Clc1ccc(C(c2ccc(Cl)cc2)C(Cl)(Cl)Cl)cc1 | inactive | – |
| O=C(Nc1ccccc1)c1ccccc1I | inactive | – |
| Nc1ccc(Cc2ccc(N)cc2)cc1 | inactive | – |
| c1ccc2c(c1)-c1cccc3cccc-2c13 | inactive | – |
| N#CC(Br)Br | inactive | – |
| ClC1=C(Cl)C2(Cl)C3C(Cl)C=CC3C1(Cl)C2(Cl)Cl (stereo not given) | inactive | – |
| CN(C)c1ccc(C(=O)c2ccc(N(C)C)cc2)cc1 | inactive | – |
| O=[N+]([O-])C(Br)(CO)CO | inactive | – |
| c1ccc(N=Nc2ccccc2)cc1 | inactive | – |
| Nc1ccc(N=Nc2ccccc2)cc1 | – | 59.4 µM (active) |

| SMILES | outcome | AC50 |
| --- | --- | --- |
| CC(C)(OOC(C)(C)c1ccccc1)c1ccccc1 | – | 48.5 µM (active) |
| Oc1ccccc1Cl | inactive | – |
| O=P(OCCCl)(OCCCl)OCCCl | inactive | – |
| Cc1ccc(N)c(N)c1 | inactive | – |
| C[N+](C)(C)CC1CO1 (stereo not given) | inactive | – |
| COC(=O)c1ccccc1N | inactive | – |
| Nc1ccc(Cl)cc1N | inactive | – |
| COP(=S)(OC)SCN1C(=O)c2ccccc2C1=O | inactive | – |
| CCCCCCCCOC(=O)c1ccc(C(=O)OCCCCCCCC)c(C(=O)OCCCCCCCC)c1 | inactive | – |
| Nc1ccc([N+](=O)[O-])cc1 | inactive | – |
| C1=Cc2cccc3cccc1c23 | inactive | – |
| Clc1ccc(C(c2ccc(Cl)cc2)C(Cl)Cl)cc1 | inactive | – |
| CC(C)COC(=O)c1ccccc1C(=O)OCC(C)C | – | 110 µM (active) |
| OCCOCCO | inactive | – |
| c1ccc(C2CO2)cc1 (stereo not given) | inactive | – |
| CN(C)C(=O)Nc1ccc(Cl)cc1 | inactive | – |
| CCC(C)c1ccc(O)cc1 (stereo not given) | – | 100 µM (active) |
| CCOC(=O)[C@]1(c2ccccc2)Oc2ccccc2[C@@H]1N | – | 22.5 µM (active) |
| c1ccc(NNc2ccccc2)cc1 | inactive | – |
| CC(C)(O)c1cnn2c(-c3ccc(F)c(-c4c(F)cccc4C#N)c3)cnc2n1 | inactive | – |
